For some of these results: Measured potencies and affinities stand elsewhere. Active and inactive are the calls of the source. Unless noted, no rule for the calls is given here.
Tests used:
[1] = antimalarial activity against Dd2 strain (AID 2302;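 active = growth inhibition above 50% at the single 2 µM test dose, taken to imply half-maximal potency below 2 µM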;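 also: 0% = DMSO untreated growth and 100% = chloroquine plus artemisinin killed control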); conditions: P. falciparum Dd2 in RBCs, LDH growth readout, 72 h; at 2 µM; active compounds read high
[2] = human hepatoma cell viability loss – ATP luminescence, cytotoxicity control for P. falciparum antimalarial project, primary screen (AID 2303;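 active = inhibition above 50%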;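 also: 0% = DMSO wells and 100% = digitonin-killed cells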); conditions: HepG2 viability, 24-48 h, at 10 µM, active compounds read high
[3] = target: L-lactate dehydrogenase (Plasmodium falciparum (isolate CDC / Honduras)) (UniProt Q27743); assay: PfLDH activity inhibition – cell lysate, 3D7 strain, counter-screen for P. falciparum growth inhibition project (AID 2304);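 also: 0% = vehicle and 100% = reference inhibitor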; conditions: P. falciparum 3D7 crude extract, LDH APAD/NBT absorbance; at 2 µM; active compounds read high
[4] = inhibition of 3D7 malaria parasite growth – strain 3D7 (AID 2306);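 also: 0% = DMSO wells and 100% = chloroquine plus artemisinin control wells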; conditions: P. falciparum 3D7 erythrocytic growth, LDH absorbance, 72 h; at 2 µM; active compounds read high
[5] = target: Calcium-dependent protein kinase 1 (Plasmodium falciparum (isolate 3D7)) (UniProt P62344); assay: PfCDPK1 kinase inhibitors, biochemical, TCAMS library (AID 1159585; cut-off not given, nearly all actives have IC50 up to about 0.98 µM;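 also: inhibitors leave more ATP so luminescence rises with inhibition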); conditions: recombinant PfCDPK1, Kinase-Glo ATP depletion luminescence
[6] = target: Plasmodium falciparum protein kinase 6 (PK6, PF3D7_1337100) (UniProt Q8IDW1); assay: PfPK6 kinase inhibitors, biochemical, TCAMS library (AID 1159586); conditions: recombinant PfPK6, Kinase-Glo ATP depletion luminescence
[7] = target: Protein kinase 7 (PK7), Plasmodium falciparum 3D7 (PF3D7_0213400) (UniProt Q7YTF7); assay: inhibition of Plasmodium PK7 catalytic activity – biochemical, TCAMS antimalarial set, Kinase-Glo luminescence (AID 1159587); conditions: recombinant PfPK7, Kinase-Glo ATP depletion luminescence
[8] = target: Calcium-dependent protein kinase 4 (Plasmodium falciparum (isolate 3D7)) (UniProt Q8IBS5); assay: PfCDPK4 kinase inhibitors, biochemical, TCAMS library (AID 1159588; cut-off not given, nearly all actives have IC50 up to about 0.91 µM); conditions: recombinant PfCDPK4, Kinase-Glo ATP depletion luminescence
Calcium-dependent protein kinase 4 (Plasmodium falciparum (isolate 3D7)), sequence (Q8IBS5 whole entry, looked up): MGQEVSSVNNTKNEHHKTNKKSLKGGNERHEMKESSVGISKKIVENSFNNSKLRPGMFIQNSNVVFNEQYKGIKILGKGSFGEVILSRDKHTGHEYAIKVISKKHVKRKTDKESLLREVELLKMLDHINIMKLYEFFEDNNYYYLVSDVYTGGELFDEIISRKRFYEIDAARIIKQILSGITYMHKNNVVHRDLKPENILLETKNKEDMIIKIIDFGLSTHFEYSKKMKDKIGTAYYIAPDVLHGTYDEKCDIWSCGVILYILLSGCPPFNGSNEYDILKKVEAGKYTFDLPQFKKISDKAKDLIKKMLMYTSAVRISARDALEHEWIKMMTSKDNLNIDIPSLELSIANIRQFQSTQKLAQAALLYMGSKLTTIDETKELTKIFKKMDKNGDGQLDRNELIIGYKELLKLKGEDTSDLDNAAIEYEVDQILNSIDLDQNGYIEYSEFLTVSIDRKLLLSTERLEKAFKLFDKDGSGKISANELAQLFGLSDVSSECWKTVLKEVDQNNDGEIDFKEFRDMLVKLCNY

L-lactate dehydrogenase (Plasmodium falciparum (isolate CDC / Honduras)), sequence (Q27743 whole entry, looked up): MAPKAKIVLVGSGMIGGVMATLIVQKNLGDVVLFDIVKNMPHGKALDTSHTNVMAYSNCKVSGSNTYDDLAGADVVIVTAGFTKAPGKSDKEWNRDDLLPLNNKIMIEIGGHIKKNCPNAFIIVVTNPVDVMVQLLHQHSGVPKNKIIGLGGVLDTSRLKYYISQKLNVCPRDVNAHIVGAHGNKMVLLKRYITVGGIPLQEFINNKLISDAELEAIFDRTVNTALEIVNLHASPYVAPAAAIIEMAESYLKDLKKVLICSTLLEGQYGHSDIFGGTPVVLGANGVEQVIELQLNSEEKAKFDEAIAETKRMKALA
Plasmodium falciparum protein kinase 6 (PK6, PF3D7_1337100), sequence (Q8IDW1 1-305): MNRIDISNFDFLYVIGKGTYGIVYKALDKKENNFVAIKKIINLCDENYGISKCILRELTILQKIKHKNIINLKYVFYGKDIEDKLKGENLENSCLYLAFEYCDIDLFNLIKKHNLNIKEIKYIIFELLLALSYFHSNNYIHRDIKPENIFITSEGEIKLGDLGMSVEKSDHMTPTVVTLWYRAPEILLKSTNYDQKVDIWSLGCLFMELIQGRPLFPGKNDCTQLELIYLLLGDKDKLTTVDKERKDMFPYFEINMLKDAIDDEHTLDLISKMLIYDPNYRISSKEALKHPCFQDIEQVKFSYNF
Calcium-dependent protein kinase 1 (Plasmodium falciparum (isolate 3D7)), sequence (P62344 whole entry, looked up): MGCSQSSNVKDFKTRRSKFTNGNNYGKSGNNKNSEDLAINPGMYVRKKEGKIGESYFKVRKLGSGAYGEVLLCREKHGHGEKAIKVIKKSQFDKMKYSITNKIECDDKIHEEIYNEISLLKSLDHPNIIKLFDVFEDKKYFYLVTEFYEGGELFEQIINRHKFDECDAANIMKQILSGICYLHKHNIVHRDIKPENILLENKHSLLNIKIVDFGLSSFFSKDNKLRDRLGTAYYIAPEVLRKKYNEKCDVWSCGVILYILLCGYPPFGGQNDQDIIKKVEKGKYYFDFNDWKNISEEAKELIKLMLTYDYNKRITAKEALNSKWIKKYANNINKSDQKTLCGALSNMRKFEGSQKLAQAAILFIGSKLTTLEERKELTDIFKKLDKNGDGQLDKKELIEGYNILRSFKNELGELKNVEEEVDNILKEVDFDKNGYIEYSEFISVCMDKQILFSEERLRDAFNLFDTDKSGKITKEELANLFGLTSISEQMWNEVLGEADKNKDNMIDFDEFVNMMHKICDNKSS
Protein kinase 7 (PK7), Plasmodium falciparum 3D7 (PF3D7_0213400), sequence (Q7YTF7 1-343): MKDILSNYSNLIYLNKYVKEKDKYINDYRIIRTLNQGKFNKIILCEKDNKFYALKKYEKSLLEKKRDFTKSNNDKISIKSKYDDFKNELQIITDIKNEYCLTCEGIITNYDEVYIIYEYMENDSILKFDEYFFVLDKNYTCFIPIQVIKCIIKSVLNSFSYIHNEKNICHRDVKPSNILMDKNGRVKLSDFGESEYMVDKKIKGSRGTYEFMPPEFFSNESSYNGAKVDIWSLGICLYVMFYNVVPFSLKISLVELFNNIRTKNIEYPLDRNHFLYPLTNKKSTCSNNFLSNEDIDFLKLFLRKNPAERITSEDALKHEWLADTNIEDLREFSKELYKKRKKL

Cc1ccc(F)c(OCC2CCCN(c3ccc(C(=O)NC4CC4)cn3)C2)c1 (stereo not drawn)
inactive: inhibition [2] 3% | inhibition [3] -3% | outcome [5] | outcome [6] | outcome [7] | outcome [8]
active: growth inhibition [1] 94% | growth inhibition [4] 96%

O=C(NC(CCCN1CCC(c2ccccc2)CC1)c1ccc(Cl)c(Cl)c1)c1cc(C(F)(F)F)cc(C(F)(F)F)c1 (stereo not drawn)
inactive: inhibition [2] 33% | inhibition [3] 3% | outcome [5] | outcome [6] | outcome [7] | outcome [8]
active: growth inhibition [1] 87% | growth inhibition [4] 92%

CC(C)C1C(O)=C(c2ccc3ccccc3c2)C(=O)N1CC1CCCCC1 (stereo not drawn)
active: growth inhibition [4] 84%
inactive: growth inhibition [1] 43% | inhibition [2] 11% | inhibition [3] -3% | outcome [5] | outcome [6] | outcome [7] | outcome [8]

CCCNc1ccc2nccc(CCN3CCC(NCc4ccc5c(c4)NC(=O)CS5)CC3)c2n1
active: growth inhibition [4] 94%
inactive: growth inhibition [1] 17% | inhibition [2] -2% | inhibition [3] -5% | outcome [5] | outcome [6] | outcome [7] | outcome [8]

O=C(Cc1cnc[nH]1)Nc1ccc(-c2ccc(-c3nc4ccc(F)cc4[nH]3)cc2)cc1
active: growth inhibition [1] 91% | growth inhibition [4] 100%
inactive: inhibition [2] 39% | inhibition [3] 0% | outcome [5] | outcome [6] | outcome [7] | outcome [8]

Cc1cccc(OC(C)C(=O)Nc2cc(C(F)(F)F)ccc2N2CCOCC2)c1 (stereo not drawn)
active: growth inhibition [1] 98% | growth inhibition [4] 100%
inactive: inhibition [2] 2% | inhibition [3] -3% | outcome [5] | outcome [6] | outcome [7] | outcome [8]

CC(=O)Nc1ccc(C(=O)Nc2cccc(-c3cccc(-c4nc5ccc(C(F)(F)F)cc5[nH]4)c3)c2)cn1
inactive: inhibition [2] 8% | inhibition [3] -2% | outcome [5] | outcome [6] | outcome [7] | outcome [8]
active: growth inhibition [1] 97% | growth inhibition [4] 101%

Oc1ccc(CCNCCCCCCNCCCc2ccc(Cl)cc2)cc1O
inactive: growth inhibition [1] 3% | inhibition [2] 13% | inhibition [3] -2% | outcome [5] | outcome [6] | outcome [7] | outcome [8]
active: growth inhibition [4] 87%

COc1ccc(C)c(Nc2ccnc(Nc3cccc(-c4nc5ccccc5[nH]4)c3)n2)c1
inactive: growth inhibition [1] 35% | inhibition [2] 27% | inhibition [3] -1% | outcome [5] | outcome [6] | outcome [7] | outcome [8]
active: growth inhibition [4] 98%

CC(=O)N(C)c1ccc(C(=O)Nc2cccc(-c3cccc(-c4nc5c(C)cccc5[nH]4)c3)c2)cc1
active: growth inhibition [4] 89%
inactive: growth inhibition [1] 30% | inhibition [2] 11% | inhibition [3] -2% | outcome [5] | outcome [6] | outcome [7] | outcome [8]

CCCC(=O)NC(NC(=S)Nc1ccc([N+](=O)[O-])cc1)C(Cl)(Cl)Cl (stereo not drawn)
active: growth inhibition [4] 93%
inactive: growth inhibition [1] 14% | inhibition [2] 10% | inhibition [3] 4% | outcome [5] | outcome [6] | outcome [7] | outcome [8]

CCCC(=O)NC(c1ccc(C(C)C)cc1)c1ccc2cccnc2c1O (stereo not drawn)
active: inhibition [2] 50% | growth inhibition [4] 90%
inactive: growth inhibition [1] 37% | inhibition [3] 0% | outcome [5] | outcome [6] | outcome [7] | outcome [8]

CCC(C)(C)C1CCc2[nH]c3ccccc3c(=O)c2C1 (stereo not drawn)
active: growth inhibition [1] 96% | growth inhibition [4] 97%
inactive: inhibition [2] 16% | inhibition [3] -4% | outcome [5] | outcome [6] | outcome [7] | outcome [8]

Cc1cc(N2CCC(NS(=O)(=O)c3ccccc3)CC2)nc(Nc2cccc(C#N)c2)n1
active: inhibition [2] 52% | growth inhibition [4] 93%
inactive: growth inhibition [1] 29% | inhibition [3] 3% | outcome [5] | outcome [6] | outcome [7] | outcome [8]

Nc1cccc(CNCc2cccc(-c3cccc(-c4nc5ccc(C(F)(F)F)cc5[nH]4)c3)c2)c1
active: growth inhibition [1] 96% | growth inhibition [4] 102%
inactive: inhibition [2] 8% | inhibition [3] 1% | outcome [5] | outcome [6] | outcome [7] | outcome [8]

Cc1nc(-c2cccc(Nc3nccc(NCC(O)c4ccc(C(F)(F)F)cc4)n3)c2)cs1 (stereo not drawn)
inactive: inhibition [2] 33% | inhibition [3] 4% | outcome [5] | outcome [6] | outcome [7] | outcome [8]
active: growth inhibition [1] 99% | growth inhibition [4] 100%

Nc1ccc2nc(C=Cc3ccc(Cl)cc3)[nH]c2c1
inactive: inhibition [2] 19% | inhibition [3] 1% | outcome [5] | outcome [6] | outcome [7] | outcome [8]
active: growth inhibition [1] 83% | growth inhibition [4] 91%

Cc1cc(C)nc(-n2[nH]c(C)c(Cc3ccc(C(C)(C)C)cc3)c2=O)n1
active: growth inhibition [1] 61% | growth inhibition [4] 88%
inactive: inhibition [2] -9% | inhibition [3] -1% | outcome [5] | outcome [6] | outcome [7] | outcome [8]

CC(C)(C)c1ccc(S(=O)(=O)Nc2ccccc2N2CCOCC2)cc1
active: growth inhibition [1] 60% | growth inhibition [4] 90%
inactive: inhibition [2] 11% | inhibition [3] 1% | outcome [5] | outcome [6] | outcome [7] | outcome [8]

COc1ccc(Cl)cc1-c1nc(C(=O)NCCN2CCCCC2)c(C(C)C)s1
inactive: growth inhibition [1] 37% | inhibition [2] 14% | inhibition [3] -3% | outcome [5] | outcome [6] | outcome [7] | outcome [8]
active: growth inhibition [4] 100%

Cc1cc(C)cc(CC(=O)N2CCC(n3c(C)nc4ccc(C)cc43)CC2)c1
active: growth inhibition [1] 100% | inhibition [2] 52% | growth inhibition [4] 100%
inactive: inhibition [3] 6% | outcome [5] | outcome [6] | outcome [7] | outcome [8]

COc1c(C)[nH]c(C)c(-c2ccc(Oc3cccc(C(F)(F)F)c3)cc2)c1=O
inactive: inhibition [2] 40% | inhibition [3] 3% | outcome [5] | outcome [6] | outcome [7] | outcome [8]
active: growth inhibition [1] 96% | growth inhibition [4] 98%

CCCCN(CCCC)CCNC(=O)c1cc(OC(F)(F)F)ccc1O
inactive: inhibition [2] 8% | inhibition [3] -8% | outcome [5] | outcome [6] | outcome [7] | outcome [8]
active: growth inhibition [1] 90% | growth inhibition [4] 93%

CC(CN1CCN(C)CC1)C(=O)Nc1cccc(-c2ccc(-c3nc4ccccc4[nH]3)cc2)c1 (stereo not drawn)
inactive: growth inhibition [1] 38% | inhibition [2] 2% | inhibition [3] -1% | outcome [5] | outcome [6] | outcome [7] | outcome [8]
active: growth inhibition [4] 95%

CCCC(C)Nc1nc(C)cc(NCCC(=O)Nc2ccc(OC)cc2)n1 (stereo not drawn)
inactive: growth inhibition [1] 2% | inhibition [2] 12% | inhibition [3] -1% | outcome [5] | outcome [6] | outcome [7] | outcome [8]
active: growth inhibition [4] 97%

CNc1ccc(CNCc2ccc(-c3ccc(-c4nc5ccc(C(F)(F)F)cc5[nH]4)cc3)cc2)cc1
active: growth inhibition [1] 98% | inhibition [2] 53% | growth inhibition [4] 101%
inactive: inhibition [3] -3% | outcome [5] | outcome [6] | outcome [7] | outcome [8]

NC(CC1CC(=O)N1CC(=O)O)C(=O)O (stereo not drawn)
active: inhibition [2] 56% | growth inhibition [4] 95%
inactive: growth inhibition [1] -3% | inhibition [3] -5% | outcome [5] | outcome [6] | outcome [7] | outcome [8]

COc1ccc2nccc([C@@H](O)CN3CCC(NCc4cc5cc([N+](=O)[O-])ccc5[nH]4)CC3)c2c1
inactive: inhibition [2] 29% | inhibition [3] 4% | outcome [5] | outcome [6] | outcome [7] | outcome [8]
active: growth inhibition [1] 57% | growth inhibition [4] 99%

CN(Cc1cccc(O)c1)C1CCN(c2cc(NC(=O)c3cccc(F)c3)ccn2)CC1
active: growth inhibition [4] 98%
inactive: growth inhibition [1] 37% | inhibition [2] -2% | inhibition [3] 0% | outcome [5] | outcome [6] | outcome [7] | outcome [8]

COc1ccc(-c2ccc(CNC(=O)c3ccc(Cl)cc3)c(F)c2)cc1CN1CCCN(C)CC1
inactive: growth inhibition [1] 48% | inhibition [2] 25% | inhibition [3] -5% | outcome [5] | outcome [6] | outcome [7] | outcome [8]
active: growth inhibition [4] 99%

O=C(COc1cccc([N+](=O)[O-])c1)Nc1ccc(-c2nc3ccccc3[nH]2)cc1
active: growth inhibition [4] 99%
inactive: growth inhibition [1] 5% | inhibition [2] 12% | inhibition [3] 7% | outcome [5] | outcome [6] | outcome [7] | outcome [8]

O=c1cc(NCCCNC2CCc3c(Cl)cc(Cl)cc32)[nH]c2ccccc12 (stereo not drawn)
active: growth inhibition [4] 100%
inactive: growth inhibition [1] 29% | inhibition [2] 3% | inhibition [3] 0% | outcome [5] | outcome [6] | outcome [7] | outcome [8]

CCCCN=C(N)c1ccc(OCCCCCOc2ccc(C(N)=NCCCC)cc2)cc1
active: growth inhibition [1] 99% | growth inhibition [4] 99%
inactive: inhibition [2] 19% | inhibition [3] -4% | outcome [5] | outcome [6] | outcome [7] | outcome [8]

CCNc1cc(C(=O)N[C@@H](Cc2ccccc2)[C@H](O)CNC2CCC(F)(F)CC2)c(F)c(N2CCCCS2(=O)=O)c1
active: growth inhibition [1] 97% | growth inhibition [4] 100%
inactive: inhibition [2] -5% | inhibition [3] -1% | outcome [5] | outcome [6] | outcome [7] | outcome [8]

CN(C)CCCNCc1ccc(-c2ccc(C(F)(F)F)cc2)cc1
active: growth inhibition [4] 96%
inactive: growth inhibition [1] 35% | inhibition [2] 30% | inhibition [3] -4% | outcome [5] | outcome [6] | outcome [7] | outcome [8]

c1ccc(-c2ccc3c(Nc4ccc5[nH]ncc5c4)ccnc3c2)nc1
inactive: inhibition [3] 4% | outcome [5] | outcome [6] | outcome [7] | outcome [8]
active: growth inhibition [1] 99% | inhibition [2] 99% | growth inhibition [4] 100%

CC(Oc1cccc(Cl)c1)C(=O)N1CCc2ccccc21 (stereo not drawn)
inactive: inhibition [2] 4% | inhibition [3] -1% | outcome [5] | outcome [6] | outcome [7] | outcome [8]
active: growth inhibition [1] 77% | growth inhibition [4] 94%

Cc1ccc(/C=C/C(=O)NCCCCCN2CCC(c3c[nH]c4ccccc34)CC2)cc1
active: growth inhibition [4] 86%
inactive: growth inhibition [1] 7% | inhibition [2] 36% | inhibition [3] 0% | outcome [5] | outcome [6] | outcome [7] | outcome [8]

COc1cccc2c(NN=Cc3ccccc3Cl)cc(C)nc12
inactive: inhibition [2] 22% | inhibition [3] -2% | outcome [5] | outcome [6] | outcome [7] | outcome [8]
active: growth inhibition [1] 100% | growth inhibition [4] 102%

COc1ccc(CNC2CCN(C)CC2)cc1-c1ccc(S(=O)(=O)NCCc2ccccn2)c(F)c1
inactive: inhibition [2] 3% | inhibition [3] 1% | outcome [5] | outcome [6] | outcome [7] | outcome [8]
active: growth inhibition [1] 55% | growth inhibition [4] 101%

CCNc1cc(C)nc(Nc2ccc(NC(=O)Cc3ccc(OC)cc3)cc2)n1
active: growth inhibition [4] 101%
inactive: growth inhibition [1] 47% | inhibition [2] 30% | inhibition [3] -1% | outcome [5] | outcome [6] | outcome [7] | outcome [8]

— PubChem BioAssay
